# D2 ag-1: activates the human D2 dopamine receptor; P14416; AID 485358; activation, % at 2 µM; 340,000 compounds, 0.53% hits; HEK293 T-REx D2 cells, calcium flux agonist mode;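 active = activation over 3 SD above normal in the single-dose calcium agonist read, cut at about 30% in these data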; also: 0% is about no effect
#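 In this primary screen, compounds producing a positive calcium signal within 180 s of addition to tetracycline-induced, force-coupled HEK293 Trex D2 cells are flagged; cells are dye-loaded with a no-wash calcium kit beforehand.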
# D2 PAM-1: D2 dopamine receptor (human) potentiation; P14416; HEK293 T-REx D2, calcium flux, EC20 dopamine potentiation; potentiation, % at 10 µM; 340,000 compounds, 0.34% hits; AID 485347;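 active = potentiation over 3 SD above the plate norm, cut at about 30% in these data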; also: 0% is about no effect
#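 Calcium flux readout, no-wash dye, 1 read/s. Inducible HEK293 Trex D2 line, overnight 30 C. Compound alone 180 s (agonist flags), then EC20 dopamine, another 180 s to score potentiation.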
# D2 ag-2: human D2 receptor agonism in beta-arrestin assay; 360,000 compounds, 0.084% hits; DiscoveRx PathHunter D2 beta-arrestin, luminescence, 90 min; 100% = 57 uM dopamine signal; activation, % (test concentration not listed); AID 624465; P14416; in the data active = activation above about 40%; inconclusive = between about 15% and that limit
#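 DiscoveRx PathHunter D2 beta-arrestin cells (2,100/well) attached overnight, then compound-stimulated 90 min at 37 C in HBSS/10 mM HEPES/0.1% Tween-20 buffer; beta-galactosidase complementation read by luminescence after 1 h at ambient temperature. Dopamine 57 uM final (EC100) as control.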
# D2 PAM-2: positive allosteric modulators of human D2 dopamine receptor | P14416 | DiscoveRx D2 beta-arrestin cells, luminescence, 90 min; 100% = 57 uM dopamine signal | potentiation, % (test concentration not listed) | 360,000 compounds, 0.23% hits; in the data active = potentiation above about 50%; inconclusive = mostly about 30% to 49%
#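 PathHunter beta-arrestin assay in DiscoveRx D2 cells. Compounds were added with an EC20 of dopamine (50 nM final) for 90 min at 37 deg C. Luminescence was read 1 h after detection reagent, with 57 uM dopamine as the EC100 control.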
# D2 antagonist: antagonizes the human D2 dopamine receptor; HEK293 TREx D2 cells, calcium flux, dopamine EC80; 340,000 compounds, 2% hits; P14416; inhibition, % at 10 µM; AID 485344; in the data active = inhibition above about 30%; inactive = below that, where a call was filed; also: 0% is about no effect
#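 Compounds are added to dye-loaded, induced HEK293 T-REx cells coupled to calcium release via D2; after a 3 min kinetic read an EC80 dopamine stimulus is given and fluorescence is recorded for 3 more min.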
# D3 ag: activates human D3 dopamine receptor beta-arrestin recruitment | DiscoveRx D3 beta-arrestin cells, luminescence, 90 min | Potency, µM (doses to about 76.9 µM), for inactives: at the top dose activation, most hits filed as activators | AID 720506 | 2,300 compounds, 4% hits | shares compounds with D2 ag-1;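 also: potency is read from the fitted curve at half-maximal effect; 100% = dopamine control response; nearly all actives have a fitted effect of over 70% in size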
# Target sequence (P35462 whole entry, looked up): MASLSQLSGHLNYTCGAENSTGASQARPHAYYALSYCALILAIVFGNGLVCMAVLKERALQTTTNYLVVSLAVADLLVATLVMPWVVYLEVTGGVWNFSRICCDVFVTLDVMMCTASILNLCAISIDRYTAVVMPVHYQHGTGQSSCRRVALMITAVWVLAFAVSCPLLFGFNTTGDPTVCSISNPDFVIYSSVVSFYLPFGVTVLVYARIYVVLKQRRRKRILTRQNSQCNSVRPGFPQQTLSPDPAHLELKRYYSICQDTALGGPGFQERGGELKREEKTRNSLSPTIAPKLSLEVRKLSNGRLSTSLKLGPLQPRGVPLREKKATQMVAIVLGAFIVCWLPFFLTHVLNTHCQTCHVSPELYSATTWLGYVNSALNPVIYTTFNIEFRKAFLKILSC
# D2 ag-3: D2 receptor agonism, beta-arrestin counterscreen | AID 720507 | 2,300 compounds, 5.9% hits | shares compounds with D2 ag-1 | Potency, µM (top dose mostly 76.9 µM), for the others: at the highest dose activation, actives largely listed as activators | DiscoveRx PathHunter D2 beta-arrestin, luminescence, 90 min; response scale: percent relative to full dopamine signal; also: potency is read from the fitted curve at half-maximal effect; % of control where 0% means no effect; nearly all actives have a fitted effect of over 70% in size
# An asterisk follows results filed as active; ? = inconclusive; · = no result given. Hits are enriched below; roughly 2.4% of the tested compounds scored in any of these assays. Unless noted, calls follow the shape of the dose curve; as a rule, active = well fitted activation curve with a large enough effect; inconclusive = small, poorly fitted or top-dose-only effect; inactive = flat fitted curve, though single readings scatter.
SMILES,D2 ag-1,D2 PAM-1,D2 ag-2,D2 PAM-2,D2 antagonist,D3 ag,D2 ag-3
COc1ccc(C(=O)CN2CCN(c3ncccn3)CC2)cc1,80.2*,-33.4,13.8,-4.1,39.2*,26.1%,26.8%
CCOc1ccc(C=NCC(O)c2ccccc2)cc1 (stereo not drawn),20.8,-2.3,3.0,-7.3,12.9,-3.8%,1.3%
CCOc1ccc(N2C(=O)CN=C2Nc2ccccc2Cl)cc1,0.4,-7.4,-2.1,-12.8,-4.5,·,·
O=C(Nc1ccc(NC(=O)C2CC2)nc1)c1cccc(F)c1,-0.2,-5.9,-4.2,-20.0,-12.7,·,·
COc1ccc(OCCCCn2c(CO)nc3ccccc32)cc1,0.7,2.1,9.7,2.8,73.6*,5.4%,3.8%
O=C(NCC(c1ccco1)N1CCN(c2ccccc2)CC1)C(=O)NC1CCCC1 (stereo not drawn),2.2,-7.5,7.0,-2.8,-3.7,24.3%,10.7%
COc1ccccc1NC(=O)Nc1ccc(N2CCOCC2)cc1,0.5,-23.1,-1.9,-4.4,4.4,·,·
CCOc1cc(/C=N/N2CCN(Cc3ccccc3)CC2)ccc1O,-1.4,-14.9,4.8,-16.0,1.5,·,·
COc1cc(Br)cc(CN2CCN(c3ncccn3)CC2)c1O,76.5*,-18.2,52.2*,81.4*,73.9*,?,7.94µM*
O=C(C1=C(O)/C(=C/c2ccc(O)cc2)CCC1)C(F)(F)F,1.2,2.1,-7.5,-10.6,23.0,-21.0%,-3.6%
COC(=O)c1sccc1NC(=O)Nc1ccc(C)c(C)c1,0.4,-4.2,-5.6,0.4,-3.2,·,·
Cc1cccc(C)c1OCC(O)CN1CCN(c2ccccc2)CC1 (stereo not drawn),80.2*,-27.9,?,-21.9,86.9*,-1.5%,?
Cc1ccc(C)c(/C=N/Nc2nc3ccccc3c(=O)n2O)c1,-0.3,11.0,-5.1,-7.5,-5.2,·,·
CCOc1ccc(-n2c(SCc3nc(-c4ccc(C)cc4)no3)nnc2-c2ccncc2)cc1,47.4*,-20.8,-3.6,-8.4,10.4,-8.4%,-0.7%
Cc1cccc(OCC(O)CN2CCN(c3ccccn3)CC2)c1C (stereo not drawn),72.1*,-21.2,?,-21.2,78.2*,21.2%,?
FC(F)(F)c1ccccc1CN1CCCC(N2CCN(c3ccccc3)CC2)C1 (stereo not drawn),62.0*,-24.7,-1.1,-15.4,78.4*,-3.8%,21.2%
CC(=O)c1ccc2noc(-c3ccccc3)c2c1,0.5,22.1,?,?,-6.3,·,·
COc1ccc(C(=O)c2c(N)c(-c3nc(-c4ccc(OC)cc4)cs3)c3ccccn23)cc1,0.0,-3.0,·,·,·,·,·
COc1ccc2[nH]c3c(=O)n(/N=C/[C@H]4C(C)C=C(C)CC4C)c(=O)[nH]c3c2c1 (stereo partly drawn),40.8*,-15.4,2.7,18.8,35.8*,10.1%,3.7%
Cc1ccc(-c2csc(NC(=O)C[n+]3cc(-c4ccccc4)n4c3CCC4)n2)cc1,77.1*,-20.8,7.3,3.6,63.8*,6.8%,17.9%
Cc1ccccc1NC(=O)CCCn1nc(C)c2c(C)n(-c3ccccc3)nc2c1=O,0.2,-2.6,2.5,-7.9,-8.3,·,·
CN=c1scc(-c2ccc([N+](=O)[O-])cc2)n1/N=C/c1ccco1,-0.2,7.1,-0.4,8.0,-3.4,·,·
CCCCS(=O)(=O)N1CCN(S(=O)(=O)c2cccs2)CC1,5.1,6.1,-4.6,-9.0,3.0,·,·
Cc1cc(C(=O)OCC(=O)NC(C)c2ccc(F)cc2)c(C)o1 (stereo not drawn),-1.1,3.2,-1.5,-3.0,-10.9,·,·
Cc1cc(C(=O)O[C@H]2[C@H](Cc3ccccc3)NS(=O)(=O)[C@H]3C[C@@H]4C=C[C@]23O4)ccc1[N+](=O)[O-],-0.4,-5.7,-4.1,-8.2,1.3,-8.1%,-2.5%
SMILES,D2 ag-1,D2 PAM-1,D2 ag-2,D2 PAM-2,D2 antagonist,D3 ag,D2 ag-3
O=C(CSc1nc2ncccc2o1)Nc1cccc(C(F)(F)F)c1,1.8,4.1,·,·,·,·,·
COc1cc(CN2CCN(c3ccccc3F)CC2)cc(OC)c1O,60.3*,-17.7,?,-1.0,69.8*,?,?
O=C1C=C(c2cccc(CO)c2)C[C@@H](c2ccc(Cl)cc2)C1,0.0,-1.6,-0.1,-3.4,52.1*,-6.2%,5.0%
O=C(CCS(=O)(=O)Cc1ccc(Cl)cc1)NCCCN1CCN(c2ccccc2F)CC1,0.5,22.7,1.8,2.8,1.3,·,·
C/C(=N\NC(=O)c1nnn(-c2nonc2N)c1-c1ccc2c(c1)OCO2)c1ccc(C)cc1,15.5,8.4,-0.6,-3.7,14.0,-3.7%,-0.5%
CC(C)CCn1nnnc1CN1CCN(c2ccccc2)CC1,52.2*,-18.9,4.1,-6.1,49.9*,-6.7%,9.5%
CN(Cc1cnn(C)c1)C(=O)C1CCC(=O)N(Cc2cccc(C(F)(F)F)c2)C1 (stereo not drawn),·,·,-2.1,10.3,·,·,·
CC(Oc1cc2oc(=O)cc(-c3ccccc3)c2cc1Cl)C(=O)NCC1CCC(C(=O)O)CC1 (stereo not drawn),43.1*,-16.5,2.1,-13.2,43.2*,4.1%,0.7%
CC(C)NCC1CCc2cc(CO)c([N+](=O)[O-])cc2N1 (stereo not drawn),41.6*,-22.2,-4.9,-32.3,-0.5,-8.1%,-2.3%
COc1ccccc1NS(=O)(=O)c1ccc(NC(=O)c2nc3nc(C)cc(C(F)F)n3n2)cc1,-2.1,9.1,-3.1,-0.2,38.6*,-5.5%,0.9%
COc1cccc(C(=O)O[C@H]2[C@H](C)NS(=O)(=O)[C@H]3C[C@@H]4C=C[C@]23O4)c1,2.1,-30.7,-3.8,-3.0,9.4,-1.1%,-3.9%
COc1ccccc1/C=N/NC(=O)c1ccc(CN2C(=O)c3cccc4cccc2c34)cc1,0.3,-7.9,-4.1,-5.4,-13.1,-3.6%,1.9%
CCOc1cccc2sc(Cl)nc12,0.2,1.0,-1.0,-8.1,7.6,·,·
CCN(CC)C(=O)c1sc2c(c1C)c(=O)n(CCc1ccccc1)c(=O)n2Cc1cc(C)ccc1C,0.1,14.8,·,·,·,·,·
CC(=O)N1c2ccc(S(=O)(=O)N3CCC(C(=O)Nc4ncccc4C)CC3)cc2CC1C (stereo not drawn),27.3,-7.6,0.9,-4.7,5.1,-7.7%,-4.6%
COc1ccc(S(=O)(=O)n2nc(-c3cc(OC)c(OC)c(OC)c3)cc2N)cc1OC,0.0,3.1,-1.7,-1.2,1.2,·,·
